Measured values taken from PubChem BioAssay (Tox21).
Inconclusive results are not listed. Calls of active or inactive are those of the source. Calls come from the whole dose curve; as a rule, active = well fitted activation curve with a large enough effect in the repeat runs; inconclusive = weak or mixed curves; inactive = no such curve, though single readings can be large or run the other way.
% is set by controls: 0 for no effect and ±100 for the full control effect; potency is the fitted concentration of half-maximal effect.

Experiment: qHTS assay to identify small molecule agonists of the estrogen related receptor signaling pathway with the pleiotropic PPARgamma coactivator (PGC) (AID 1224823)
Settings: ERR/PGC reporter cell line, luciferase agonist mode; series mostly up to 46.1 µM; activation: at the top concentration
From the text: National Center for Advancing Translational Sciences [NCATS]
NIH Chemical Genomics Center [NCGC]
U.S. Environmental Protection Agency [EPA]
National Institutes of Environmental Health Sciences [NIEHS]
National Toxicology Program [NTP]
Estrogen related receptors (ERRs), the first orphan nuclear receptors discovered, play an important role in the control of cellular energy metabolism. ERRs are required for high-energy production in response to the environmental challenges. The pleiotropic PPARgamma coactivator (PGC) is a major partner of ERR and a key regulator in energy homeostasis. Together they have been implicated in the etiology of metabolic disorders such as Type 2 diabetes and metabolic syndrome. ERR-alpha was also identified as an adverse marker for breast cancer progression; ERR-alpha-positive tumors have a poor prognosis. To screen and to identify environmental compounds that perturb the PGC/ERR signaling pathways could provide valuable information for potential therapeutic or preventive measures in the treatment of metabolic disease. For identifying PGC/ERR agonists, PGC/ERR cell line (provided by NTP) has been used to screen LOPAC library.
The PGC/ERR cells were dispensed at 2,000 cells/5 ul/well in 1536-well white plates using a Multidrop dispenser. After the assay plates were incubated at a 37 C/5% CO2 incubator for 6 hours, 23 nL of compounds dissolved in DMSO, positive and negative controls or DMSO only was transferred to the assay plate by a pin tool. The plates were incubated at 37 C for 18 hours. 4 ul/well of One-Glo reagent was added into the assay plates using a Flying Reagent Dispenser. After 30 min incubation at room temperature, the luminescence intensity in the plates was measured using a ViewLux plate reader.
For `Nc1cc(Cl)c(NC2=NCCN2)c(Cl)c1`, the “activation” value was 3.25% (inactive).
With `COc1ccc(/C=C/C(=O)Nc2ccccc2C(=O)O)cc1OC` the “activation” value was -7.89% (inactive).
With `N[C@@H](Cn1ccc(=O)c(O)c1)C(=O)O` the “activation” value was 1.68% (inactive).
In the case of `O=c1ccn([C@@H]2O[C@H](COP(=O)(O)OP(=O)(O)O)[C@@H](O)[C@H]2O)c(=O)[nH]1`, the “activation” value is reported as -1.52% (inactive).
In the case of `CN=C(N)NCCC[C@H](N)C(=O)O`, the “activation” value is reported as -3.33% (inactive).
With `N[C@@H](CS(=O)O)C(=O)O` the “activation” value was 1.86% (inactive).
With `N=S(=O)(O)Cc1noc2ccccc12` the “activation” value was -2.38% (inactive).
In the case of `NCCCCCCCCCCN`, the “activation” value is reported as 0.643% (inactive).
In the case of `Cc1cn([C@H]2CC(N=[N+]=[N-])[C@@H](CO)O2)c(=O)[nH]c1=O` (stereo not given in full), the “activation” value is reported as -2.55% (inactive).
For `Nc1nc(N)c(N=O)c(OCC2CCCCC2)n1`, the “activation” value was 8.88% (inactive).
With `NCCC1CCCC(CCN)N1` (stereo not given) the “activation” value was 1.99% (inactive).
With `C1CCc2nnnn2CC1` the “activation” value was 3.49% (inactive).
For `C[C@@H](CN1CCC(Cc2ccccc2)CC1)[C@@H](O)c1ccc(O)cc1`, the “activation” value was -11.3% (inactive).
In the case of `CCC(=O)N1CCN(C(=O)c2ccccc2)CC1`, the “activation” value is reported as -7.21% (inactive).
In the case of `COC1=C(OC)C(=O)c2ccccc2C1=O`, the “activation” value is reported as -15.7% (inactive).
With `OC[C@H]1O[C@H](n2cnc3c(N[C@H]4CCC[C@@H]4O)ncnc32)[C@H](O)[C@@H]1O` the Potency was 9080 nM (active).
With `COC(=O)C(C)(N)Cc1ccc(O)cc1` (stereo not given) the “activation” value was -4.52% (inactive).
With `CN1CCCC1CCOC(C)(c1ccccc1)c1ccc(Cl)cc1` (stereo not given) the “activation” value was -4.52% (inactive).
With `Cn1c(=O)c(-c2c(Cl)cccc2Cl)cc2cnc(Nc3ccc(N4CCOCC4)cc3)nc21` the Potency was 53.1 nM (active).
For `Cc1nc2c(OCc3ccccc3)cccn2c1CC#N`, the “activation” value was 9.32% (inactive).
In the case of `O=C(NOCC1CC1)c1cc(Br)c(F)c(F)c1Nc1ccc(I)cc1Cl`, the “activation” value is reported as -0.973% (inactive).
For `COc1ccc(CCN(C)CCc2ccc(OC)c(OC)c2)cc1OC`, the “activation” value was 6.63% (inactive).
In the case of `CCN(CC)CCOc1ccc(Nc2ncc3cc(-c4c(Cl)cccc4Cl)c(=O)n(C)c3n2)cc1`, the Potency is reported as 90.8 nM (active).
In the case of `CCNc1nc2c(ncn2[C@H]2C[C@H](O)[C@@H](CO)O2)c(=O)[nH]1`, the “activation” value is reported as 3.73% (inactive).
In the case of `CN1CCc2ccccc2Cc2[nH]c3ccccc3c2CC1`, the “activation” value is reported as -2.6% (inactive).
In the case of `O=C(O)CCc1ccc(NCc2cccc(Oc3ccccc3)c2)cc1`, the “activation” value is reported as -4.16% (inactive).
With `O=[N+]([O-])c1ccc(-c2nc(-c3ccc(F)cc3)c(-c3ccncc3)[nH]2)cc1` the “activation” value was -16.9% (inactive).
For `Cc1cc(NC2CCCCC2)nc(-n2nc(C)cc2C)n1`, the “activation” value was -33.8% (inactive).
With `C[C@@H](NCCc1ccc(O)cc1)[C@@H](O)c1ccc(O)cc1` the “activation” value was 6.38% (inactive).
With `COc1ccccc1CNCCCCCCNCCCCCCCCNCCCCCCNCc1ccccc1OC` the “activation” value was -5.04% (inactive).
For `Cn1c(=O)c2[nH]c(-c3ccccc3)nc2n(C)c1=O`, the “activation” value was -2.87% (inactive).
With `O=C(O)Cc1ccc(O)c(O)c1` the “activation” value was -4.36% (inactive).
In the case of `NC1(C(=O)O)CCCCC1`, the “activation” value is reported as -3.7% (inactive).
For `CC1C(=O)N(C)C(=O)c2nc[nH]c21` (stereo not given), the “activation” value was -4.13% (inactive).
With `NC(=O)C(=O)O` the “activation” value was 2.71% (inactive).
In the case of `CS(=O)(=O)c1cccc(CNc2nc(Nc3ccc4c(c3)CCC(=O)N4)ncc2C(F)(F)F)c1`, the “activation” value is reported as 2.9% (inactive).
For `[Li+]`, the “activation” value was -2.38% (inactive).
In the case of `Nc1ncnc2c1nc(Br)n2C1OC2COP(=O)(O)O[C@@H]2C1O` (stereo not given in full), the “activation” value is reported as 7.83% (inactive).
In the case of `NC(=O)c1cccc(N)c1`, the “activation” value is reported as 2.31% (inactive).
For `CCCOC(=O)c1ccc(O)cc1`, the “activation” value was 4.57% [at 92.2 µM] (inactive).
